Data: PubChem BioAssay AID1851 (National Center for Advancing Translational Sciences (NCATS), 2009)
About 4,000 (25%) of roughly 16,000 compounds were called active. Roughly 26% stayed inconclusive and do not appear here. Calls come from the whole dose curve; as a rule, active = well fitted curve in the direction sought with a large enough effect; inconclusive = small, poorly fitted or top-dose-only effect, or effect the other way; inactive = no such curve, though single readings can be large or run the other way. Not all results are given here.

Molecular target: Cytochrome P450 2C9 (Homo sapiens) (UniProt P11712)
Sequence (P11712 whole entry, looked up): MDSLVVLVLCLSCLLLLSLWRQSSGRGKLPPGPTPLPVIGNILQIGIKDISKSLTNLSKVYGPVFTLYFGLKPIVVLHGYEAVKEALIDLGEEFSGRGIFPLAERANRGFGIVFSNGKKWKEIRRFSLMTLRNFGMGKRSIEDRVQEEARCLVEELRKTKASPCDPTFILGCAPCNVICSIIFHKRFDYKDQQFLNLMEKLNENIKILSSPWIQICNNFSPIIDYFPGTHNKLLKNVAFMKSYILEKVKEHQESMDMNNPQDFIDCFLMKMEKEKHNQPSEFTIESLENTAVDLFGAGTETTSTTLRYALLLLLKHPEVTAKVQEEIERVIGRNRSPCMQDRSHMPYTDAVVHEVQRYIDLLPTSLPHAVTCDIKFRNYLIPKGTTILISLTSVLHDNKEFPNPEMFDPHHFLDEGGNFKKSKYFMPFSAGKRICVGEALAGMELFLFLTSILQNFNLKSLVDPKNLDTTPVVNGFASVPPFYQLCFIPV
Test: Cytochrome panel assay with activity outcomes
Details: recombinant CYP, pro-luciferin dealkylation, luminescence, p450-cyp2c9; series mostly up to 57.1 µM; activity, negative = inhibition: at the top concentration
% is set by controls: 0 for no effect and ±100 for the full control effect.

activity, negative = inhibition, inactive:
Cn1c2c(c(=O)n(C)c1=O)C1(C(=O)Nc3ccccc31)C(C#N)=C(N)O2 (stereo not given) -25.5%, NC(N)=NC(N)=Nc1ccccc1 -22.3%, CC(C)NC(=O)N1CCC2(CC1)CCN(S(C)(=O)=O)CC2 9.5%, COC(=O)C/C=C\[C@@H](C)[C@@H](/C=N\OC[C@@H](O)[C@H]1O[C@H]2OC(C)(C)O[C@H]2[C@@H]1O)NS(=O)(=O)c1ccc(C)cc1 2.11% [at 11.4 µM], COCC(=O)N1CCC2(CCCN(Cc3ccccc3)C2)CC1 -0.418%, CC1(C)CCC(NC(=O)[C@H](N)CCC(=O)O)CC1 -12.5%, CC(C)[C@H](Sc1nc(N)nc2nc[nH]c12)C(=O)O 12.2% [at 11.4 µM], CC(=O)OC[C@@H]1O[C@H](CCO/N=C(\C)CCN2CCCc3nc(C)c(C)cc32)C=C[C@@H]1OC(C)=O -1.93% [at 11.4 µM], C/C(CCN1CCc2nc(-c3ccccc3)c(-c3ccccc3)cc2C1)=N\O[C@@H](C)CN1CCCCc2nc(C)c(C)cc21 2.2% [at 11.4 µM], Cc1ccc(C(=O)Nc2nc3ccccc3n3nnnc23)cc1 -12.8%, COc1cccc(-c2ccc3ncnc(NCCNC(C)=O)c3c2)c1 -1.53% [at 2.29 µM], Cc1noc(C)c1-c1cncnc1NCCN1CCOCC1 -15.1% [at 2.29 µM], Cc1cc(NC(=O)CSc2nc3ccsc3c(=O)n2CCCCC(=O)O)no1 -13.1%, Cc1ccc2c(c1)N(CC(=O)NC1CCCc3ccccc31)C(=O)CO2 (stereo not given) 12.5%, COc1ccc2[nH]c(=O)c(NC(N)=S)nc2c1 -27.2%, CNc1nc(-c2cccc(C#N)c2)nc2ccccc12 -18.8% [at 2.29 µM], O=P(O)(O)O[C@@H]1O[C@H](CO)[C@@H](O)[C@H](O)[C@@H]1O 8.79% [at 11.4 µM], CCOC(=O)C(NC(C)=O)C(=O)O (stereo not given) -29.6%, c1ccc(CN2CCC3(CCCc4ccccc43)CC2)cc1 -8.57%, CCN1CCCC1Cn1cnc2c([nH]c3ccc(C)cc32)c1=O (stereo not given) -19.8%, CCOC(=O)c1c(O)[nH]c(=O)c(CC)c1C 4.97% [at 11.4 µM], Nc1nonc1-n1nncc1-c1ccccc1 -0.506%, COc1ccccc1-c1nccc(NCc2cccc(C)c2)n1 -8.67% [at 2.29 µM], CC(=O)Nc1ccc2c(c1)C(=Nc1ccc(C(=O)O)cc1)c1ccccc1-2 16.5% [at 11.4 µM], Cc1ccc(-c2nc3ncccn3c2NC(=O)C2CC2)cc1 6.9%, O=C(O)/C=C\C(=O)Nc1ccc2c(c1)C(=O)c1cc(F)ccc1-2 -23.6% [at 11.4 µM], CN(C)c1ccc2nc3c(C(=O)O)cc(=O)c(O)c-3oc2c1 -29.4% [at 11.4 µM], O=[N+]([O-])c1cccc(-c2nc(-c3ccccc3)c(-c3cccs3)[nH]2)c1 -24.6%, CO/N=C(\C)CCN1CCCCc2nc(C)c(C)cc21 8.57% [at 11.4 µM], Nc1ncnc2c1ncn2C[C@@H](O)C(=O)O -0.945% [at 11.4 µM], Cc1cnc(CNc2ncnc3ccc(-c4cccc(C#N)c4)cc23)cn1 -16.4% [at 2.29 µM], COC(=O)Cn1nc(-c2ccccc2)n(-c2ccccc2)c1=S -24.6%, CN(C)C(=O)Oc1cccc([N+](C)(C)C)c1 -8.11%, Cc1noc(C)c1-c1ccc2ncnc(Nc3ccc(F)cc3)c2c1 -13.2% [at 2.29 µM], Cc1noc(C)c1C(=O)N1CCC2(CCCN(Cc3nccs3)C2)CC1 4.27%, COc1ccc(Oc2ncc3nc(-c4ccc(Cl)cc4)c(=O)n(C)c3n2)cc1 -9.75%, CN(C)CCCNC(=O)c1cc2c3ccccc3n(C)c2s1 -7.37%, C[C@@](N)(Cc1c[nH]c2ccccc12)C(=O)O -9.29% [at 11.4 µM], C#C[C@@]1(O)CC[C@@H]2[C@@H]3CCC4=CC(=O)CC[C@@H]4[C@H]3CC[C@]21CC -23.8% [at 25.6 µM], O=C(O)c1ccc(Nc2ccnc3cc(Cl)ccc23)cc1O -1.26% [at 11.4 µM], CC(C)CN1CCCC2(CCN(C(=O)c3cccc(F)c3)CC2)C1 -4.81%, Cc1ccc(C(c2nnnn2C2CCCC2)N2CCN3CCCC3C2)cc1 (stereo not given) -15.1%, O=C(O)Cc1cc2ccccc2nc1C(=O)O -9.23%, O=C(O)c1ccc(Sc2nnnn2-c2ccccc2)c([N+](=O)[O-])c1 19%, COc1cccc(Cn2c(=O)c(-c3cccc(C#N)c3)nc3cnc(N4CCN(C)CC4)nc32)c1 -3.2%, CN1CCc2cc(NC(=O)Nc3cccnc3)ccc21 -16.7%, COc1ccccc1CNc1ncncc1-c1ccccc1C(F)(F)F -18.6% [at 2.29 µM], Nc1nc(C(=O)O)c(N=Nc2ccccc2)c(=O)[nH]1 -0.919% [at 11.4 µM], COc1ccc2[nH]cc(CCNc3cc(-c4ccccc4C)ncn3)c2c1 -17.1% [at 2.29 µM], O=c1c(-c2ccccc2)c(O)c2cccc3c2n1CCC3 27.1%, Cc1ccc(C(=N)c2ccccc2Cc2cccc3ccccc23)c2ccccc12 5.86% [at 11.4 µM], CCC#CCOCC(=O)Nc1ccccc1 8.29%, CC[C@]1(O)C[C@H]2CN(CCc3c([nH]c4ccccc34)[C@](C(=O)OC)(c3cc4c(cc3OC)N(C=O)[C@H]3[C@@](O)(C(=O)OC)[C@H](OC(C)=O)[C@@]5(CC)C=CCN6CC[C@]43[C@H]65)C2)C1 0.0764%, COc1cccc(Nc2ncc3nc(-c4cccs4)c(=O)n(Cc4cccs4)c3n2)c1 -15.7%, O=c1c2c(n3cnnc3n1-c1ccccc1)-c1ccccc1CC21CCCCC1 -19.1%, CCC/C=C(\CCC)C(NC(=O)c1ccc(-c2ccccc2)cc1)c1ccc(C(=O)OC)cc1 (stereo not given) -13.2%, COc1ccc(-c2nc3cnc(N(C)C)nc3n(CCc3ccccc3)c2=O)cc1 -20.6%, Cn1cccc1C(=O)N1CCC2(CC1)CCN(c1cccc(-c3ccccc3)c1)CC2 9.6%, C[C@@H]1C[C@H]2[C@H]3C[C@@H](F)C4=CC(=O)C=C[C@]4(C)[C@@]3(Cl)[C@@H](O)C[C@@]2(C)[C@@H]1C(=O)COC(=O)C(C)(C)C 6.05% [at 25.6 µM], CO/N=C\[C@@H](OC)[C@H](C)/C=C\CC(=O)OC -2.61% [at 11.4 µM], COc1ccc(CNc2ncncc2-c2ccc(N(C)C)cc2)c(OC)c1 -16.8% [at 2.29 µM]

AC50, inactive:
OCCN1CCN(CC/C=C2\c3ccccc3Sc3ccc(C(F)(F)F)cc32)CC1

AC50, active:
COC(=O)c1ccc(Oc2cc(C)nc(-n3nc(C)cc3C)n2)cc1 25.1 µM, O=C(NCc1nc2ccccc2[nH]1)[C@H]1C[C@@H]1[C@H](NP(=O)(c1ccccc1)c1ccccc1)c1ccccc1 12.6 µM, CCOC(=O)Cn1nnc2c(sc3nc4c(c(-c5ccc(Cl)cc5)c32)CCC4)c1=O 12.6 µM, COc1ccc(CNn2c(C)nc3ccccc3c2=O)cc1 5.62 µM, O=C(Nc1cccc(NC(=O)c2ccccc2[N+](=O)[O-])n1)c1ccccc1[N+](=O)[O-] 0.794 µM, Cc1ccc(NCC(=O)N/N=C/c2ccc(OC(=O)c3ccco3)cc2)cc1 8.91 µM, CCCCCCC1CC(C)(/C(C)=N/NC(N)=O)OC1=O (stereo not given) 22.4 µM, CC12c3ccccc3C(c3ccccc31)C1C(=O)N(Cc3cccnc3)C(=O)C12 (stereo not given) 11.2 µM, CCOC(=O)C1=C(C)N=C2SC(C(=O)OC)=CC(=O)N2C1c1ccc(F)cc1 (stereo not given) 7.08 µM, O=C(CC(NS(=O)(=O)c1ccc(Cl)cc1)c1ccco1)NCc1ccco1 (stereo not given) 10 µM, COC(=O)c1ccccc1-c1ccc(/C=C2\C(=O)N(c3ccccc3)N=C2c2ccccc2)o1 5.62 µM, OCCN=c1cc(-c2ccccc2)oc2ccc(Cl)cc12 2 µM, Cc1nc2ccccc2n1CC(=O)N/N=C\C=C\c1ccccc1 7.08 µM, COc1ccc(-c2nc3cnc(N4CCNCC4)nc3n(CCc3ccccc3)c2=O)cc1 3.98 µM, CC(C)CCn1c(Oc2ccccc2Cl)nc2c1c(=O)n(C)c(=O)n2C 1 µM, Cn1c(-c2sc(=S)n(-c3ccccc3)c2N)nc2ccccc21 2.51 µM, CCn1cnc2sc(C(=O)N3CCN(c4ccc(OC)cc4)CC3)c(C)c2c1=O 7.94 µM, CS(=O)(=O)N1CCN(c2ccccc2NC(=O)c2ccc(Br)o2)CC1 20 µM, COC(=O)[C@@]1(Cc2ccccc2)[C@H]2c3cc(C(=O)N4CCCC4)n(CCN4CNCC4=O)c3C[C@H]2CN1C(=O)c1ccccc1 2 µM, CC1(C)SC(=S)N(NC(=O)Nc2ccccc2)C1N(O)C(=O)Nc1ccccc1 (stereo not given) 10 µM, Clc1ccc(C(c2nnnn2C2CCCC2)N2CCN(Cc3ccncc3)CC2)cc1 (stereo not given) 1.12 µM, N#C/C(=C/c1cccc(C(F)(F)F)c1)c1nc(CCN2C(=O)c3ccccc3C2=O)cs1 0.178 µM, Cc1ccc(Nc2ccc(-n3ccnc3)nn2)cc1C 0.0794 µM, CCCCN(CC)S(=O)(=O)c1ccc(C(=O)Nc2nnc(CSC)o2)cc1 0.891 µM, O=[N+]([O-])c1ccc(/C=N/n2c(COc3ccccc3)n[nH]c2=S)cc1 2.82 µM, O=c1c(-c2ccccc2)nc2cnc(N3CCNCC3)nc2n1Cc1ccc(F)cc1 10 µM, Brc1ccc(-c2csc(N3CCC(c4ccccc4)C3)n2)cc1 (stereo not given) 10 µM, CNC(=S)Nc1ccc(Nc2ccccc2)cc1 39.8 µM
